This passage reports sensor-assay potency score (higher = more potent) results from the OligoGym collection.
Further: reference of the scale not given here.

One test has as its target NUP188. The experiment in a line: pooled miR-30 sensor sort-seq; sequence = guide strand. The note with it: shRNA.
Sequence TACTACATAGTATATCTCCAAG returned a sensor-assay potency score (higher = more potent) of -1.14.

As to TTACACAGGGTACAAGTCCTTG, the sensor-assay potency score (higher = more potent) is -0.672. Same read-out and setting: then TATTGGTCTGCCTACTACCAAA, with -1.79.

For TAACTCTCTCTTCCACTGCCGG, the sensor-assay potency score (higher = more potent) is -0.922. On the same count and under the same terms, the value for TATTGATAACTGTCTGTCCTGC was -0.496; that for TTTTCTTGTCCAGCTCTCCAAG was -0.925. On to TAATGCTGCAGCATCTTTCGAC, for which the sensor-assay potency score (higher = more potent) was -0.404. On the same count and under the same terms, the value for TACTCTAACAAGGAGGTGCAGC was -0.568; that for TAGAACAGCAATGAGGTTGTTT was 0.0605; that for TAGGTGTCTGTGCTGTGCCGTT was -0.606. On the same count and under the same terms, then TATCGCATGAATCAGCTCCAAG, with -1.05. Regarding TTGCTCTTTAAACATCTTGGTT, the sensor-assay potency score (higher = more potent) is -0.993.

The target of the next test is NUP214. The test is described as above. Conditions: shRNA.
The sequence TTTGTTGGACACAGCAAGCAGA displayed a sensor-assay potency score (higher = more potent) of -0.715. Still for that read-out and setting: then TTATCAACTATTTTGTTGGGAT, with 0.33. Still for that read-out and setting: the value for TAATGATGCTGTCTCTCCGTGC was -0.651; that for TAGAACATCATTCACATCTTGG was -0.0154; that for TAATCTGATCACTTTGTCGAGC was -0.175. On the same count and under the same terms, the value for TTTGTTGGGATCATCTCCGGGT was -0.0183; that for TTTTGTTGGGATCATCTCCGGG was -0.302; that for TAAAGTTCACAAATATCTCTGG was 0.255. Regarding TTTAGTAGGAAAAATCTGCAAG, the sensor-assay potency score (higher = more potent) is -0.492. The same measure, in the same setting: the value for TTTATCAACTATTTTGTTGGGA was 1.13. Same read-out and setting: the value for TTGACTTTGACAGCAGAGGTTG was -0.446. TAACTCTTCCAACTCCTTCTGA: the sensor-assay potency score (higher = more potent) is -0.0589.
